The values below come from PubChem BioAssay.

The source made the active and inactive calls. Unless noted, no rule for the calls is given here.

A short description of assay [1]: compounds binding Alexa647 anti-His antibody – biochemical, small-molecule microarray, 635 nm fluorescence, artefact control for SMM control protein annotation, primary screen (AID 1128).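 Also: score merges feature fluorescence with signal-to-noise for each printed compound spot.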 The following applies: higher = more signal.
In assay [2] the test system is Human papillomavirus type 1a E7 protein (residues 1-88). Nature of the assay: HPV1a E7 small-molecule binders, primary screen, biochemical, small-molecule microarray, residues 1-88, 635 nm (AID 1129). Conditions: small-molecule microarray binding, fluorescence 635 nm; higher = more signal.
In assay [3] the target is Focal adhesion kinase 1 (Homo sapiens) (UniProt Q05397). Put plainly: PTK2 protein binding on printed compound slides – biochemical, small-molecule microarray, 635/667 nm fluorescence, BSA, DTT, primary screen (AID 1130).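 Also: composite of spot emission at 667 nm and signal to noise over triplicate slides.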 Conditions: 635 nm fluorescence, higher = more signal.
Sequence of Focal adhesion kinase 1 (Homo sapiens) (Q05397 whole entry, looked up): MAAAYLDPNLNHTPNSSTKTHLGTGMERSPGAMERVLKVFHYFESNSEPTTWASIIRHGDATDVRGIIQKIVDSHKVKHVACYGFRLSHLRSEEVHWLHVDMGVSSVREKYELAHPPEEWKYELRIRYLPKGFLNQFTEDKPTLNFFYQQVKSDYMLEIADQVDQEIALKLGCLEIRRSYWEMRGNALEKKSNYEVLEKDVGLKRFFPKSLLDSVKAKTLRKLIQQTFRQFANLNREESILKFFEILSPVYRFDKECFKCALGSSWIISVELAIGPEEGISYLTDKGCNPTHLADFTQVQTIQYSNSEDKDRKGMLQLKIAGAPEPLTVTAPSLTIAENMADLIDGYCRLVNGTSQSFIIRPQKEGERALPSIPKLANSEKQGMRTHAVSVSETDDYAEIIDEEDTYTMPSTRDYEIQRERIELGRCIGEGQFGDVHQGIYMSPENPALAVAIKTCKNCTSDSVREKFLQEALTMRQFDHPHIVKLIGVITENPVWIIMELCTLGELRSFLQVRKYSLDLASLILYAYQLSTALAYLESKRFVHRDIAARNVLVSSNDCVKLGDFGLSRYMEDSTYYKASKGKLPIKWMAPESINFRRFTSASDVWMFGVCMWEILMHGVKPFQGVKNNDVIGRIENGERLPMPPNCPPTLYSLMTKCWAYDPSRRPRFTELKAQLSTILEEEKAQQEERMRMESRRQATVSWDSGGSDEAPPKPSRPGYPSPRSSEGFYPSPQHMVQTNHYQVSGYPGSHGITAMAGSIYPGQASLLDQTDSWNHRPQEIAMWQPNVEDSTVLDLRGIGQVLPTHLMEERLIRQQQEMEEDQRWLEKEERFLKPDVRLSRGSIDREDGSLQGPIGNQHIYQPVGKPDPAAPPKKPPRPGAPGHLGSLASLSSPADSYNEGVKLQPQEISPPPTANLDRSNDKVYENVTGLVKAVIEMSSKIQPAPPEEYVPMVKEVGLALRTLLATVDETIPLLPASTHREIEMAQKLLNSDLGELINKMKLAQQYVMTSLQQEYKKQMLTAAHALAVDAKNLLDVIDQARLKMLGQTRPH
In assay [4] the test system is Fibrinogen (Alexa647-labelled). Put plainly: Alexa647-fibrinogen binding to printed small molecules – biochemical, small-molecule microarray, 635/667 nm fluorescence, artefact control for SMM control-protein annotation, profiling panel (AID 1131).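 Also: z-score merges 667 nm fluorescence with per-spot signal-to-noise over triplicate slides.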 The following applies: fibrinogen-A647 binding fluorescence, higher = more signal.
Assay [5] concerns the target Follistatin (Homo sapiens) (UniProt P19883). Nature of the assay: FST protein binding to printed compounds – biochemical, small-molecule microarray, 635/667 nm fluorescence, primary screen (AID 1132). Conditions: 635 nm fluorescence, higher = more signal.
For assay [6], the target named is Fibroblast growth factor 2 (Homo sapiens) (UniProt P09038). Put plainly: basic fibroblast growth factor binding to printed compounds – biochemical, small-molecule microarray, 635/667 nm fluorescence, primary screen (AID 1133). The following applies: FGF2, fluorescence 635/667, higher = more signal.
Sequence of Fibroblast growth factor 2 (Homo sapiens) (P09038 whole entry, looked up): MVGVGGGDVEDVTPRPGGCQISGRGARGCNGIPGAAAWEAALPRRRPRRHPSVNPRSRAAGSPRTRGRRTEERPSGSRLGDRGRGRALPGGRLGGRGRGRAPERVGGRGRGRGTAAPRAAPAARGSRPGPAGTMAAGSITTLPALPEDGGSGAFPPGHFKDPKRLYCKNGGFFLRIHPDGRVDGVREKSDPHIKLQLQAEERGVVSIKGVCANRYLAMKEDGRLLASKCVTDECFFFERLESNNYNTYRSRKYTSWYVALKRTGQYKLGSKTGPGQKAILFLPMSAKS
Assay [7] is described as follows: JC-1 mitochondrial potential readout, lung cancer cells – cell-based, A549, JC-1 fluorescence, basal, 24 h, 100 nL, profiling panel (AID 1138).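 Also: A549 lung adenocarcinoma cells under basal conditions with no added stimulus; test concentration not given here.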 The following applies: higher = more signal.
The subject of another assay is Lefty1. Nature of the assay: Lefty1 protein binding to printed compounds – biochemical, small-molecule microarray, 635/667 nm fluorescence, primary screen (AID 1139). Conditions: fluorescence 635/667, higher = more signal.
Assay [8] relates to wheat germ agglutinin (Triticum aestivum), Alexa647-labelled. Put plainly: Alexa647-WGA lectin binding to printed small molecules – biochemical, small-molecule microarray, 635/667 nm fluorescence, artefact control for SMM control-protein annotation, profiling panel (AID 1140).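 Also: score merges 667 nm feature emission with signal to noise over triplicate slides.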 Conditions: WGA-A647 binding, 635 nm fluorescence, higher = more signal.
For assay [9], the target named is Luciferin 4-monooxygenase (Photinus pyralis) (UniProt P08659). Put plainly: inhibition of purified Photinus pyralis luciferase – biochemical, luminescence, purified enzyme, 2006 set, primary screen (AID 1141).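 Also: cell-free assay with purified firefly luciferase at 100 ng per well in PBS; test concentration not given here.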 Conditions: purified firefly luciferase, SteadyGlo luminescence, 30 min; higher = more signal, called active from +8 up or from −8 down.
Sequence of Luciferin 4-monooxygenase (Photinus pyralis) (P08659 whole entry, looked up): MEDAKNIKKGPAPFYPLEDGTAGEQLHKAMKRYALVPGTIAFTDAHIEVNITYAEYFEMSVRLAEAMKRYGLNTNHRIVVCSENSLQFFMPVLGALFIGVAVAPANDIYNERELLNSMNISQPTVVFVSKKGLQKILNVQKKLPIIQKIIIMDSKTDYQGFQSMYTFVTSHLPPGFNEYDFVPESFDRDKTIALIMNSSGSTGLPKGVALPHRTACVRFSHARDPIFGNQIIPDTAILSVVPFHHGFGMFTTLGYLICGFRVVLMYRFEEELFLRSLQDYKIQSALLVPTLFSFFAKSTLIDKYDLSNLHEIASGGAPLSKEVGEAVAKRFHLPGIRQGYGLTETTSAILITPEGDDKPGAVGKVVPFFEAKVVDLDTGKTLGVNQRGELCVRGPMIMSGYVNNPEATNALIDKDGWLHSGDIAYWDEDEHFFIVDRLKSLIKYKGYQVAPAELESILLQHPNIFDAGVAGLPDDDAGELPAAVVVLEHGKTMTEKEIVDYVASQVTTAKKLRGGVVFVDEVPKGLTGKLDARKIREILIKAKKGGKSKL
Assay [10] has as its system Wnt5a (protein binding on small-molecule microarray). Put plainly: small molecules binding Wnt5a protein – biophysical, small-molecule microarray, 635/667 nm fluorescence, primary screen (AID 1142).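 Also: fluorescence read at 667 nm with signal to noise per printed feature.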 The following applies: 635 nm fluorescence, higher = more signal.
Assay [11] is described as follows: ATP-based viability of Huh7 replicon cells – cell-based, CellTiter-Glo luminescence, basal, 48 h, cytotoxicity control for HCV replication inhibitor project, primary screen (AID 1143).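 Also: Huh7 hepatoma cells carrying a hepatitis C replication reporter with no stimulus; test concentration not given here.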 Conditions: higher = more signal, called active from +8 up or from −8 down.
A short description of assay [12]: Pseudomonas biofilm growth suppression – PAO1 strain, BacTiter-Glo luminescence, LB-PBS, primary screen (AID 1144). The following applies: P. aeruginosa PAO1 biofilm, 12 h, higher = more signal.
The nature of assay [13]: basal CRE-LacZ reporter activity in PC12 – cell-based, unstimulated, primary screen (AID 1145). The following applies: no forskolin, luminescence, 4.5 h, higher = more signal, called active from +8 up or from −8 down.
The nature of assay [14]: forskolin-driven CRE-LacZ activity in PC12 – cell-based, CRE-LacZ reporter, forskolin-stimulated, primary screen (AID 1146).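 Also: PC12 cells with 6xCRE LacZ reporter stimulated by forskolin 10 µM; beta-galactosidase reporter signal reflecting CREB driven transcription.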 The following applies: luminescence, 4.5 h, higher = more signal, called active from +8 up or from −8 down.
The target of assay [15] is Streptavidin (Streptomyces avidinii) (UniProt P22629). Nature of the assay: compounds binding control protein streptavidin – biophysical, small-molecule microarray, 635/667 nm fluorescence, artefact control for SMM compound annotation, primary screen (AID 1147).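 Also: signal reflects streptavidin binding to arrayed compounds as a control protein.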 Conditions: higher = more signal.
Sequence of Streptavidin (Streptomyces avidinii) (P22629 whole entry, looked up): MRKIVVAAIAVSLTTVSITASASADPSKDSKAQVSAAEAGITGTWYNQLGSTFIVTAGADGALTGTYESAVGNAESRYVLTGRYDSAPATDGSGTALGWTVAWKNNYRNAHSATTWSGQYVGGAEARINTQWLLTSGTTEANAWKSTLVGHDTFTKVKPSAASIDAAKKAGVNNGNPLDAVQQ
The nature of assay [16]: probe aInhba binding on compound microarray – biochemical, small-molecule microarray, 635/667 nm fluorescence, primary screen (AID 1148).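 Also: score merges 667nm spot fluorescence with signal-to-noise for antibody binding to printed compounds.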 Conditions: higher = more signal.
Assay [17] deals with Torsin-1A (Homo sapiens) (UniProt O14656). Nature of the assay: TOR1A wild-type binding on microarray – cell lysate, small-molecule microarray, lysate, 635/667 nm, primary screen (AID 1149). Conditions: COS7 hTOR1A-WT lysate, 635 nm fluorescence, higher = more signal.
Sequence of Torsin-1A (Homo sapiens) (O14656 whole entry, looked up): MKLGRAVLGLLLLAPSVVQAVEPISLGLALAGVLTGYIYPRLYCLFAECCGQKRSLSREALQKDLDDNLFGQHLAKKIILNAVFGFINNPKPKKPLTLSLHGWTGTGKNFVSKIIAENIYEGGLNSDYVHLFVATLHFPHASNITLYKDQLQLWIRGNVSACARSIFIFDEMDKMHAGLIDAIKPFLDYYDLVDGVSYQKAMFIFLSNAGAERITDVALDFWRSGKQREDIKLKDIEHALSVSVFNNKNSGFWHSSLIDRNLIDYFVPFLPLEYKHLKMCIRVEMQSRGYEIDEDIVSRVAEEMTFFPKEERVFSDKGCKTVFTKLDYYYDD
Assay [18] shares this target. Put plainly: torsin A mutant lysate binding on microarrays – cell lysate, small-molecule microarray, COS7 lysate, 635/667 nm fluorescence, primary screen (AID 1150).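 Also: score pools 667 nm emission and signal to noise measuring lysate protein binding.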 Conditions: COS7 hTOR1A mutant lysate, 635 nm fluorescence, higher = more signal.
Assay [19] concerns Sonic hedgehog protein (Shh). Put plainly: Sonic hedgehog microarray binding compounds – biochemical, small-molecule microarray, 635/667 nm fluorescence, primary screen (AID 1151).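 Also: Shh protein binding to compounds spotted on small-molecule microarray slides; score combines spot fluorescence intensity with signal-to-noise across triplicate slides.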 The following applies: 635 nm fluorescence, higher = more signal.

Sequence of Follistatin (Homo sapiens) (P19883 whole entry, looked up): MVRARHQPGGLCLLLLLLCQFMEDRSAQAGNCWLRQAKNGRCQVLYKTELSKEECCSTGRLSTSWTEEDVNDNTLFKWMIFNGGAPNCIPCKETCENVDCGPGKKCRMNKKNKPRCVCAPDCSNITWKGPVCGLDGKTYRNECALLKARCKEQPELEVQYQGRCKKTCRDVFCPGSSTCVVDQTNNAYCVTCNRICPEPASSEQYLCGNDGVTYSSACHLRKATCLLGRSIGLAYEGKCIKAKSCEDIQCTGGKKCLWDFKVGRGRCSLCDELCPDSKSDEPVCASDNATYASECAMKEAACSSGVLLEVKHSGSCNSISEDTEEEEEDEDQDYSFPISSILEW

For `COCCOC(=O)N1C(=O)[C@@]2(c3cc(C#Cc4ccc(OC)cc4)ccc31)[C@H](C(=O)N1CCN(c3ncccn3)CC1)[C@H]1C(=O)O[C@H](c3ccccc3)[C@H](c3ccccc3)N1[C@@H]2c1ccc(O)cc1`, the composite z-score in assay [1] is 0.136; in [2], 0.64; in [3] it was 1.2; in [4] it was -0.126; in assay [5] it was 0.755; in [6] it was 0.633. Besides, the composite z-score is 0.331 in the assay on Lefty1; 0.428 in [8]; -0.0081 in assay [10]; -0.0988 in [15]; -0.0762 in [16]; 0.561 in the assay with Torsin-1A (Homo sapiens) [17]. For the same compound, the values for the composite z-score (with Torsin-1A (Homo sapiens) [18]; in [19]) were -0.007 and 0.736, respectively. The z-score was -0.334 in assay [7]; -0.938 (inactive) in assay [9]; -3.61 (inactive) in assay [11]; -1.03 (inactive) in assay [12]; -0.191 (inactive) in assay [13]; 0.0921 (inactive) in [14].
For `CCN(CC)c1ccc(N2CC=CC34O[C@@H]5/C=C\CCCOC(=O)C5[C@H]3C(=O)N(C(CO)C(C)C)[C@@H]4C2=O)cc1` (stereo not given in full), the composite z-score was 1.02 in assay [1]; -1.04 in assay [2]; 0.409 in [3]; -1.1 in assay [4]; -0.45 in assay [5]; -0.593 in assay [6]. Moreover, the composite z-score is -0.217 in the assay on Lefty1; -0.615 in [8]; -0.297 in assay [10]; -0.819 in assay [15]; -0.128 in [16]; 0.006 with Torsin-1A (Homo sapiens) [17]. Further, the composite z-score with Torsin-1A (Homo sapiens) [18] was -1.2; in [19], 0.0008. The z-score in assay [7] is 0.8; in [9], -0.557 (inactive); in assay [11], -0.245 (inactive); in assay [12], 2.75 (inactive); in assay [13], -0.0939 (inactive); in assay [14], 0.119 (inactive).
Consider `O=C1OCCC/C=C\[C@H]2OC34C=CCN(Cn5nnc6ccccc65)C(=O)[C@H]3N(CCCCCO)C(=O)[C@@H]4C12` (stereo not given in full), for which the composite z-score was 0.123 in assay [1]; -0.654 in assay [2]; -0.43 in assay [3]; -1.02 in assay [4]; -0.31 in [5]; -1.16 in [6]. Moreover, the composite z-score is -0.204 in the assay with Lefty1; -1.03 in assay [8]; -0.883 in assay [10]; -1.21 in assay [15]; -0.0762 in assay [16]; -2.35 with Torsin-1A (Homo sapiens) [17]. In addition, the composite z-score is -0.736 with Torsin-1A (Homo sapiens) [18] and 0.436 in assay [19]. Moreover, the z-score in [7] was 0.248; in assay [9] it was 0.786 (inactive); in [11], -0.19 (inactive); in assay [12], -0.477 (inactive); in [13], -0.35 (inactive); in [14], -0.26 (inactive).
With `O=C1O[C@@H](c2ccccc2)[C@@H](c2ccccc2)N2[C@@H](c3ccccc3OCCO)[C@]3(C(=O)Nc4ccc(C#CC5(O)CCCCCC5)cc43)[C@@H](C(=O)Nc3nc4ccccc4s3)[C@H]12`, the composite z-score in [1] stood at 1.22; in assay [2] it was 1.21; in [3] it was 0.237; in assay [4], 0.991; in assay [5] it was 1.25; in [6], 1.02. For the same compound, the composite z-score was 0.744 in the assay with Lefty1; 0.847 in [8]; 0.555 in assay [10]; 1.22 in assay [15]; -0.0195 in assay [16]; 0.711 with Torsin-1A (Homo sapiens) [17]. Besides, the composite z-score with Torsin-1A (Homo sapiens) [18] was 0.659; in [19] it was 0.902. The z-score is -1.98 in assay [7]; -0.84 (inactive) in assay [9]; -5 (inactive) in assay [11]; 0.207 (inactive) in [12]; 0.224 (inactive) in assay [13]; 0.474 (inactive) in assay [14].
`CC(C)C(=C=CC[C@@H](O)c1ccccc1OCCO)C[C@@H](O)c1ccccn1`: the composite z-score in assay [1] is -0.131; in [2], 0.647; in assay [3] it was 1.02; in assay [4], 0.694; in assay [5], 0.6; in assay [6], 0.566. Further, the composite z-score in the assay on Lefty1 was 0.811; in [8], 0.21; in [10] it was -0.0212; in [15], -0.0132; in assay [16] it was 0.0275; in the assay with Torsin-1A (Homo sapiens) [17], 0.276. The composite z-score with Torsin-1A (Homo sapiens) [18] was -0.303; in [19] it was 1.14. Also, the z-score was 1.43 in [7]; -0.623 (inactive) in [9]; -1.3 (inactive) in [11]; 0.497 (inactive) in assay [12]; 1.19 (inactive) in [13]; -0.3 (inactive) in assay [14].
